The subject of assay [1] is PRMT1 (protein arginine N-methyltransferase 1). Description: small molecules binding arginine methyltransferase PRMT1 – biochemical, small-molecule microarray, 635 nm fluorescence, primary screen (AID 1088).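 Also: binding of Prmt1 protein to compounds spotted on small-molecule microarray slides.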 Conditions: higher = more signal.
The nature of assay [2]: growth effects on S. cerevisiae YJM789 – YJM789 clinical isolate, OD600, 24 h, basal, primary screen (AID 1089).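 Also: growth of clinical yeast isolate S. cerevisiae YJM 789 seeded 1000 cells per well; test concentration not given here.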 Conditions: higher = more signal, called active from +8 up or from −8 down.
Assay [3] in a line: S. pombe growth modifiers, basal conditions – strain 972, OD600, 24 h, no modulator, primary screen (AID 1090).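 Also: basal condition with compound alone and no growth modifier present; test concentration not given here.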 Conditions: S. pombe 972 growth, higher = more signal, called active from +8 up or from −8 down.
The nature of assay [4]: budding yeast growth modifiers under rapamycin – strain BY4716, OD600, 96 h, primary screen (AID 1091). Also: test concentration not given here. Conditions: S. cerevisiae BY4716 + rapamycin, higher = more signal, called active from +8 up or from −8 down.
Assay [5] deals with Torsin-1A-interacting protein 2 (Homo sapiens) (UniProt Q8NFQ8). Description: small molecules binding lysate-expressed LULL1 – cell lysate, human LULL1 lysate, 635/667 nm fluorescence, primary screen (AID 1092).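 Also: probe is lysate of COS7 cells overexpressing human LULL1; score merges per-feature 667 nm fluorescence with signal-to-noise.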 The note with it: small-molecule microarray, hLULL1 lysate binding, 635 nm fluorescence; higher = more signal.
The nature of assay [6]: optical density change of DRC41 E. coli – strain DRC41, OD650, 24 h, E. coli filamentation project, primary screen (AID 1093).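 Also: MC1000 strain lacking acrAB efflux and sulA so SOS filamentation is blocked; test concentration not given here.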 The note with it: E. coli DRC41 growth, higher = more signal, called active from +8 up or from −8 down.
Assay [7] can be described thus: probe aLefty2 binding to arrayed compounds – biochemical, biotinylated probe, 635/667 nm fluorescence, primary screen (AID 1094).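 Also: score merges spot fluorescence near 667 nm with spot signal-to-noise ratio.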 The note with it: small-molecule microarray, higher = more signal.
Assay [8] relates to Noggin (protein binding on small-molecule microarray). Description: small molecules binding Noggin protein – biochemical, 635/667 nm fluorescence, primary screen (AID 1095).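 Also: score merges 667 nm feature fluorescence with signal to noise over triplicate slides.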 The note with it: 635 nm fluorescence, higher = more signal.
Assay [9] concerns the target Neurogenic locus notch homolog protein 3 (Homo sapiens) (UniProt Q9UM47). Description: small molecules binding NOTCH3 protein – biochemical, 635/667 nm fluorescence, primary screen (AID 1096). The note with it: small-molecule microarray, 635 nm fluorescence, higher = more signal.
Assay [10] is described as follows: probe aEGFR binding to arrayed compounds – biochemical, biotinylated probe, 635/667 nm fluorescence, primary screen (AID 1097).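 Also: probe is a biotinylated anti-EGFR antibody binding compounds printed on slides; score combines fluorescence near 667 nm and signal to noise of each spot.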 Conditions: small-molecule microarray, higher = more signal.
The test system of assay [11] is Plasmodium falciparum Sir2 (PF13_0152, Sir2A). Description: Plasmodium falciparum Sir2A binding compounds – biochemical, small-molecule microarray, 635 nm fluorescence, primary screen (AID 1098).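 Also: score merges spot fluorescence intensity with its signal-to-noise ratio.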 Conditions: fluorescence 635 nm, higher = more signal.
The nature of assay [12]: probe aDKK1 binding to arrayed compounds – biochemical, biotinylated probe, 635/667 nm fluorescence, primary screen (AID 1099).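 Also: score merges 667nm spot fluorescence with signal to noise across triplicate slides; reference of the scale not given here.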 Conditions: small-molecule microarray, higher = more signal.
Assay [13] can be described thus: probe aCHRDL2 binding to arrayed compounds – biochemical, biotinylated probe, 635/667 nm fluorescence, primary screen (AID 1100). The note with it: small-molecule microarray, higher = more signal.
The nature of assay [14]: change in splice reporter luminescence, either direction, cell-based, HEK293, spliceosome inhibition project, primary screen (AID 1101).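 Also: HEK293 cells carrying a splicing-competent luciferase reporter gene; test concentration not given here.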 Conditions: HEK293 splicing luciferase reporter, 24 h, higher = more signal, called active from +8 up or from −8 down. On the technique in general: Reporter assays use an easily measured gene product as a stand-in for the process of interest.

Assay [15] deals with Fibroblast growth factor 10 (Homo sapiens) (UniProt O15520). The experiment in a line: compounds binding fibroblast growth factor 10 – biochemical, small-molecule microarray, 635 nm fluorescence, primary screen (AID 1102). Conditions: FGF10 binding, fluorescence 635 nm, higher = more signal.
For assay [16], the system named is glycogen synthase kinase-3 (GSK3A per assay name; protocol says GSK3B). The experiment in a line: compounds binding glycogen synthase kinase-3 – biochemical, small-molecule microarray, 635 nm fluorescence, GSK3A, primary screen (AID 1103). Also: the record names both GSK3A and GSK3B. Conditions: fluorescence 635 nm, higher = more signal.
For assay [17], the target named is Epidermal growth factor receptor (Homo sapiens) (UniProt P00533). The experiment in a line: compounds binding epidermal growth factor receptor – biochemical, small-molecule microarray, 635 nm fluorescence, primary screen (AID 1104).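 Also: score merges 667 nm emission intensity with spot signal to noise over triplicate slides.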 The note with it: EGFR binding, higher = more signal.
Assay [18] deals with Follistatin-related protein 3 (Homo sapiens) (UniProt O95633). The experiment in a line: compounds binding follistatin-related protein 3 – biochemical, small-molecule microarray, 635 nm fluorescence, primary screen (AID 1105).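 Also: score merges emission near 667 nm and signal to noise per printed spot across three slides.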 Conditions: FSTL3 binding, higher = more signal.
For assay [19], the target named is Dickkopf-related protein 1 (Homo sapiens) (UniProt O94907). The experiment in a line: small molecules binding DKK1 protein – biochemical, small-molecule microarray, 635 nm fluorescence scan, primary screen (AID 1106).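 Also: score merges emission near 667 nm with signal to noise over three replicate slides.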 Conditions: higher = more signal.
For assay [20], the system named is Inhibin beta A chain (activin A). Description: small molecules binding activin A – biochemical, small-molecule microarray, 635 nm fluorescence scan, primary screen (AID 1107).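 Also: mouse activin A protein probed at 4.33 µg/mL on printed slides; score merges bound-protein fluorescence near 667 nm with spot signal-to-noise.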 Conditions: INHBA, higher = more signal.

The source made the active and inactive calls.

Sequence of Epidermal growth factor receptor (Homo sapiens) (P00533 whole entry, looked up): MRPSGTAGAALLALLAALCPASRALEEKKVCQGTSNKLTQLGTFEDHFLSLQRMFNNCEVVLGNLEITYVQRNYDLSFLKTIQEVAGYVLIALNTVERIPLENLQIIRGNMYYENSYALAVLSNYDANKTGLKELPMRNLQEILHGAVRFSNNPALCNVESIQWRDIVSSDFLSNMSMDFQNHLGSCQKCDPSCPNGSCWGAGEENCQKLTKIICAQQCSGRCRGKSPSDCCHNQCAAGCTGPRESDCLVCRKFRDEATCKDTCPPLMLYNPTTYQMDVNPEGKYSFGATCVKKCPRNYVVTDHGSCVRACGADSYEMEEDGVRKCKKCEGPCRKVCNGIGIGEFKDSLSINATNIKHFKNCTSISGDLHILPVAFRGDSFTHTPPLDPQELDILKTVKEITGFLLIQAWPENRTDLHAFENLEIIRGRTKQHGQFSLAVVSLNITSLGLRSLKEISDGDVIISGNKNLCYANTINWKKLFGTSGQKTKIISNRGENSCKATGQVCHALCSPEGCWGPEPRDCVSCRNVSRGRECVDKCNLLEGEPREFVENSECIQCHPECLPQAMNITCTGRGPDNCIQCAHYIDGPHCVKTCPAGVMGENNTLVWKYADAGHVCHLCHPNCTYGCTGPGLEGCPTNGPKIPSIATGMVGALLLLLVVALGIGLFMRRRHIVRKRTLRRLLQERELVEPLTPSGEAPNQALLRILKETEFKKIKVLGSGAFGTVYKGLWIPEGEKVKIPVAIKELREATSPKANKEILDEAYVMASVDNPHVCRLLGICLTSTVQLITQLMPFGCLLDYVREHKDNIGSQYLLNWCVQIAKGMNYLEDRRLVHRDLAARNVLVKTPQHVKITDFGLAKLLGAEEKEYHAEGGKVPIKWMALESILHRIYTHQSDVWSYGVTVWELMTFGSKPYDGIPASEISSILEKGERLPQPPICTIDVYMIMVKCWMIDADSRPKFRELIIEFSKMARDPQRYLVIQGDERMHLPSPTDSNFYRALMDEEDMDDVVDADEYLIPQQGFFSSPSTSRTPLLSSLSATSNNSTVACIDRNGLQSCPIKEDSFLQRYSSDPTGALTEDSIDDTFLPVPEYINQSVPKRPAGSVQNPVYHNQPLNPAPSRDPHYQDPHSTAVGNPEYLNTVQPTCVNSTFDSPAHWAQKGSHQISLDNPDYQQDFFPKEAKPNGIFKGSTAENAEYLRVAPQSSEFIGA
Sequence of Neurogenic locus notch homolog protein 3 (Homo sapiens) (Q9UM47 whole entry, looked up): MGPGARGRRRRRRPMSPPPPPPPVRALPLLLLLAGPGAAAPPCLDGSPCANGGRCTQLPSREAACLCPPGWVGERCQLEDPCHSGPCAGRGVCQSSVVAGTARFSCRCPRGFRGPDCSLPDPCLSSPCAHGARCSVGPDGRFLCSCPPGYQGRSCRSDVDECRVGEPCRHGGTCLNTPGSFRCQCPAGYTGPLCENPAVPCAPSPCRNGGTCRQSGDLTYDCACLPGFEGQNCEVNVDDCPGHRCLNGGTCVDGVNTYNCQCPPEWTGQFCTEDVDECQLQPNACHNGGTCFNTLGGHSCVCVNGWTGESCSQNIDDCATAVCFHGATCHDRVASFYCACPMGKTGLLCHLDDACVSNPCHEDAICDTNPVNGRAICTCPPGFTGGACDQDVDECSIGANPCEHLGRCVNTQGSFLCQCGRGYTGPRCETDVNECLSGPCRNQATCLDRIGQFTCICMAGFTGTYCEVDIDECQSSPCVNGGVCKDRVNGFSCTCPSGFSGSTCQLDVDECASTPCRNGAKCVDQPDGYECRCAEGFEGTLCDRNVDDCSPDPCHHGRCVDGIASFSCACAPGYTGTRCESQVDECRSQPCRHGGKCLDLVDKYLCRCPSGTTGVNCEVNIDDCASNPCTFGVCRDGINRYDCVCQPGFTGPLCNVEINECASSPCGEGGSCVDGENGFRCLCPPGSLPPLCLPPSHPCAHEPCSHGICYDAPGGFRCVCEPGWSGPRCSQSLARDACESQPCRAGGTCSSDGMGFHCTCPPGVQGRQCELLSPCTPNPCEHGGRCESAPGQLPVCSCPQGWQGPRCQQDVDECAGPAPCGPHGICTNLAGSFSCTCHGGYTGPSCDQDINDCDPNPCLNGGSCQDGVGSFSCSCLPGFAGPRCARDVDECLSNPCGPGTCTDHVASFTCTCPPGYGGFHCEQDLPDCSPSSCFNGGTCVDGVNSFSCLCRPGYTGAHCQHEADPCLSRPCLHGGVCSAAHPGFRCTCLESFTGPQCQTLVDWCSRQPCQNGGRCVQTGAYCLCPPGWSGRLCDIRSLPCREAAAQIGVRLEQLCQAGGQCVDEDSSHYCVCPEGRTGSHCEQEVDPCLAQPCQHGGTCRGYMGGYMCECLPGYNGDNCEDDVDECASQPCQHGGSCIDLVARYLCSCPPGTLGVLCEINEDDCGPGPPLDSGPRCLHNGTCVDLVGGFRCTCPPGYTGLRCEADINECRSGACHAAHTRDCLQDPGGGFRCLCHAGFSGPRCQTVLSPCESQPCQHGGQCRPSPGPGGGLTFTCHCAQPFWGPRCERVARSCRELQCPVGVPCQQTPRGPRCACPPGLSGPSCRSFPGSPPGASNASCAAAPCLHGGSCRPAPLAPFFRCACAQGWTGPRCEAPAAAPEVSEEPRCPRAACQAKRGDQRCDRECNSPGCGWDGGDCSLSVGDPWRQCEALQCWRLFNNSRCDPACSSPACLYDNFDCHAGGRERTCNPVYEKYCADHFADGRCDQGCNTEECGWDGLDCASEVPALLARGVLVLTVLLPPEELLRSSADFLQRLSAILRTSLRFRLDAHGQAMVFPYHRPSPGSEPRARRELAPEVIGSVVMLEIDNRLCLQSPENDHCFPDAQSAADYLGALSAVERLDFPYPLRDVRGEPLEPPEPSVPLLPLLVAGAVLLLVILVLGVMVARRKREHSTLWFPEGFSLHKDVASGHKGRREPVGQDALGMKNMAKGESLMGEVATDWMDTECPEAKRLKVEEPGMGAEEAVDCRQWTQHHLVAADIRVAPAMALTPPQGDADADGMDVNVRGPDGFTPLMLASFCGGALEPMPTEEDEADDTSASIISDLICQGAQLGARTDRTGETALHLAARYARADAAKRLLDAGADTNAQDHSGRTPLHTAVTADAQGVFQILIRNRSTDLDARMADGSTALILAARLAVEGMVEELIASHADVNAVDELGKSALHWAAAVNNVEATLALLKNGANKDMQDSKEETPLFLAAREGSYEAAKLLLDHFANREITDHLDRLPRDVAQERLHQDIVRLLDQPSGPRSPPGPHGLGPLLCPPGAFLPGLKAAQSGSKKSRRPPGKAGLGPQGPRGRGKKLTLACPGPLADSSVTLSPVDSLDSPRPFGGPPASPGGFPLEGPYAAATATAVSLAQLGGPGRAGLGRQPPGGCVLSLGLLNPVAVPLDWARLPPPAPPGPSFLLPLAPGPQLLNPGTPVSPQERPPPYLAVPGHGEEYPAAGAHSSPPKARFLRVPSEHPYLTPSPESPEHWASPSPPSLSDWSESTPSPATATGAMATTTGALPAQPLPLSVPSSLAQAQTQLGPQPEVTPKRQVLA
Sequence of Fibroblast growth factor 10 (Homo sapiens) (O15520 whole entry, looked up): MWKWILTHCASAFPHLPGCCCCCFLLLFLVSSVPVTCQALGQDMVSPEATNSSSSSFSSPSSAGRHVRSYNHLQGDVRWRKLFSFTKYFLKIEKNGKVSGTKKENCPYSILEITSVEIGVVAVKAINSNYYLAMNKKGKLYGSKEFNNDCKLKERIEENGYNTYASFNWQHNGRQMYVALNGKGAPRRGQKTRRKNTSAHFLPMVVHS
Sequence of Follistatin-related protein 3 (Homo sapiens) (O95633 whole entry, looked up): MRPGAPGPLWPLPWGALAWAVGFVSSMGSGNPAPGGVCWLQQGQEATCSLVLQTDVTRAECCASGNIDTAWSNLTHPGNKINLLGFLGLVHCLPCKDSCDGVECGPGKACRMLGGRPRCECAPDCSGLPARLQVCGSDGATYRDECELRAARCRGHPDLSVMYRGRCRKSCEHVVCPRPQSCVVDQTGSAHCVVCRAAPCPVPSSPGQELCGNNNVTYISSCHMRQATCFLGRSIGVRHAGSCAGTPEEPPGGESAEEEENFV
Sequence of Dickkopf-related protein 1 (Homo sapiens) (O94907 whole entry, looked up): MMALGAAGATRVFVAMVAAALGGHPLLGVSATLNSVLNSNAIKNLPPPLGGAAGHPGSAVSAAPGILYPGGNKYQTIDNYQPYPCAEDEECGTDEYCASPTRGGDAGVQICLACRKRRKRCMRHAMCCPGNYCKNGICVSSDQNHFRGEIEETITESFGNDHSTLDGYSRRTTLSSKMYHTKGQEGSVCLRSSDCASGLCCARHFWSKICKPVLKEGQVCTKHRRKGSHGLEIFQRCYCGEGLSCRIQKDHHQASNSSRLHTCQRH
Sequence of Torsin-1A-interacting protein 2 (Homo sapiens) (Q8NFQ8 whole entry, looked up): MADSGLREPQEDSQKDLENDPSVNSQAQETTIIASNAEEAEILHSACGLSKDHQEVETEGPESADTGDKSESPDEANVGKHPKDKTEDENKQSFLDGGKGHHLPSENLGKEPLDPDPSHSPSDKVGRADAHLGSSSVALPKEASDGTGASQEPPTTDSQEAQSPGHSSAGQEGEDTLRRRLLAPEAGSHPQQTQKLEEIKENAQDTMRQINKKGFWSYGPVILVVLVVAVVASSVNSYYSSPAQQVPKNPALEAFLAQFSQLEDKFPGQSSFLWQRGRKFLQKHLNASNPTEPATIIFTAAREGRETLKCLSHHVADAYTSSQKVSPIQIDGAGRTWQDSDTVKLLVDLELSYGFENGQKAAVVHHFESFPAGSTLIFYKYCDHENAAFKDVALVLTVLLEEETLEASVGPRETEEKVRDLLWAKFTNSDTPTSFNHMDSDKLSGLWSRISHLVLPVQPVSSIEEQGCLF

Consider `COC(=O)c1c(CC[C@@H](CO)NC(=O)N2CCC[C@H]2Cn2cc(C3(O)CCCCC3)nn2)oc(C(C)=O)c1C(=O)OC`, for which the composite z-score in [1] was 1.53; in assay [5], 3.4; in [7] it was -0.124; in assay [8], 0.872; in assay [9], 0.916; in assay [10] it was -0.0097. The composite z-score in [11] is 1.65; in [12] it was -0.152; in assay [13], -0.404; in [15], 0.955; in assay [16] it was 0.56; in assay [17] it was 0.197. Further, the results for the composite z-score in assay [18], in [19] and in assay [20] were 0.742, 0.336 and 0.0806, respectively. For the same compound, the z-score in [2] was 0.752 (inactive); in assay [3], -0.154 (inactive); in [4], -1.28 (inactive); in assay [6], -0.889 (inactive); in assay [14], -0.503 (inactive).

For `CC[C@@H]1O[Si](C(C)C)(C(C)C)c2c1cc(-c1cc(C)c(OC)c(C)c1)nc2-c1ccc(Oc2ccccc2)cc1`, the composite z-score in assay [1] is -0.0555; in assay [5], -0.346; in [7], -0.123; in assay [8] it was 0.0174; in assay [9] it was 0.0178; in [10] it was -0.162. The composite z-score is -0.551 in [11]; 0.825 in assay [12]; -0.0144 in assay [13]; 0.0008 in [15]; -0.732 in assay [16]; -0.451 in [17]. For the same compound, the composite z-score is -0.452 in assay [18], -0.497 in assay [19] and 0.135 in [20]. Further, the z-score in assay [2] was 0.0662 (inactive); in assay [3], 0.131 (inactive); in assay [4], -0.798 (inactive); in [6], -0.333 (inactive); in [14], -0.166 (inactive).

Turning to `C=CCNC(=O)[C@@H]1[C@H]2C(=O)O[C@H](c3ccccc3)[C@H](c3ccccc3)N2[C@H](c2ccc(O)cc2)[C@@]12C(=O)N(C(=O)OCCOC)c1ccc(C#CC3=CCCCC3)cc12`, the composite z-score in assay [1] is 1.49; in assay [5] it was 2.25; in assay [7], -0.156; in assay [8], 1.14; in [9], 1.09; in assay [10] it was -0.0697. The composite z-score in assay [11] is 1.04; in assay [12] it was -0.122; in assay [13], -0.294; in assay [15], 0.965; in assay [16], 1.29; in assay [17] it was 0.714. Moreover, the composite z-score in [18] came out at 1.09; in assay [19] it was 0.53; in assay [20], 0.492. Also, the z-score in [2] is 0.675 (inactive); in assay [3], 0.428 (inactive); in [4] it was 0.969 (inactive); in assay [6], -0.633 (inactive); in assay [14] it was -1.19 (inactive).

In the case of `Cc1ccc(C(C)CC(O)C2C=CC3C(=O)N(c4ccccc4)C(=O)C3N2Nc2ccccc2)o1` (stereo not given), the composite z-score in [1] was 1.53; in assay [5], 3.09; in assay [7], 0.326; in assay [8] it was -0.0381; in assay [9] it was 1.04; in assay [10], 0.216. For the same compound, the composite z-score came out at 0.844 in assay [11]; 1.01 in assay [12]; 0.693 in assay [13]; 0.981 in [15]; 1.28 in [16]; 0.554 in [17]. For the same compound, the composite z-score is 1.2 in assay [18], -0.174 in [19] and 0.843 in assay [20]. The z-score in assay [2] was 0.568 (inactive); in assay [3] it was -0.132 (inactive); in assay [4] it was 0.144 (inactive); in assay [6], -0.866 (inactive); in [14] it was -0.392 (inactive).

On to `CCCCCC1=C2CNC(C)(C(=O)OC)C=C2C(C)C1=O` (stereo not given), for which the composite z-score in assay [1] was -0.998; in [5], 1.14; in [7], 0.118; in assay [8], -0.947; in [9], -0.426; in assay [10] it was -0.0581. For the same compound, the composite z-score in assay [11] is -0.0215; in assay [12] it was 0.827; in assay [13], 0.865; in assay [15], 0.0992; in assay [16], -1.1; in [17] it was -0.476. In addition, the composite z-score in [18] was -0.713; in assay [19], -0.52; in assay [20] it was 1.16. Further, the z-score in assay [2] is 0.511 (inactive); in assay [3] it was 1.7 (inactive); in [4], 1.48 (inactive); in assay [6] it was -0.67 (inactive); in assay [14], 1.23 (inactive).

Values taken from PubChem BioAssay.
